About 83,000 compounds went through this panel and 20% of them were active in at least one assay; those are over-represented in the sample as a whole.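 The test compound was applied at a single concentration to cells in 96-well plates for 48 hours, and percent growth was recorded.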 A number with no mark means an inactive call. The source made the active and inactive calls. How the source made its calls: active means growth percent below 10; inactive means the rest.

The first experiment deals with OVCAR-5 ovarian. Briefly: NCI-60 one-dose screen, 48 h (100 = growth as untreated, 0 = no growth, -100 = all killed). Particulars: 10 µM unless noted.
Regarding `O=C(OCC1CCCO1)c1ccc([N+](=O)[O-])cc1` (configuration not stated), the growth is 109%.

As to `C=CC(=O)OC1CCC(C(C)(C)CC)CC1` (configuration not stated), the growth was 103%.

Turning to `Cc1cc(=O)n(Nc2ccccc2)c(O)c1C#N`, the growth was 105%.

Consider `O=C(O)c1c[nH]c2ccccc2c1=O`, for which the growth is 93.9%.

As to `CCNc1ncnc2[nH]ncc12`, the growth was 104%.

In the case of `COC1OC(C(O)C(O)CO)C(O)C(O)C1O` (configuration not stated), the growth was 88.7%.

On to `CCCCN(C=S)CCCC`, for which the growth was 102%.

Consider `CCOC(=O)c1ccc(C(C)(C)C)cc1`, for which the growth was 106%.

On to `CCOC(=O)C(CCC#N)(CCC#N)C(=O)OCC`, for which the growth was 97.8%.

As for `CCC1CCC(C)NC1` (configuration not stated), the growth was 107%.

Regarding `CC(=O)OC(C)c1cccc(C#N)c1` (configuration not stated), the growth was 104%.

For the molecule `O=[N+]([O-])c1ccc2[nH]c(=S)n(/C=C(/c3ccc(Cl)cc3Cl)S(=O)(=O)Cc3ccc(Cl)cc3Cl)c2c1`, the growth is 108%.

Consider `C=C(OC(C)=O)c1ccccc1`, for which the growth was 106%.

Take `CC(=O)O[C@H]1CC[C@]2(C)C3=C(C(=O)C[C@H]2C1(C)C)[C@]1(C)CC[C@H]([C@H](C)CCC(=O)O)[C@@]1(C)CC3=O`: the growth was 100%.

Consider `CC(=O)c1cccc(NS(=O)(=O)c2ccc(C)cc2)c1`, for which the growth was 92.8%.

Regarding `O=C(CCl)Oc1ccc([N+](=O)[O-])cc1`, the growth is 107%.

A further experiment relates to OVCAR-4 ovarian. Described as above. Particulars: 10 µM unless noted.
Regarding `Nc1cc2ccccc2c(O)c1O`, the growth is -97.7% (active).

With `CC(=O)Nc1ccc(O)c(C)c1`, the growth was 100%.

Turning to `O=C(CCl)Nc1ccccc1SCc1cc(Cl)cc2c1OCOC2`, the growth is 47.7%.

With `C/C(O)=C(/C=N\C(=S)Nc1ccc(S(=O)(=O)Nc2nccs2)cc1)C(=O)Nc1ccccc1C`, the growth is 98.7%.

In the case of `CC(C)c1ccc(C(=O)OCCCl)cc1`, the growth was 104%.

Take `O=C(NCc1ccccc1)c1cccc([N+](=O)[O-])c1`: the growth is 111%.

With `C1CCc2onc(-c3noc4c3CCCCC4)c2CC1`, the growth was 109%.

Take `COc1ccc(Nc2cc(Cl)ccc2C(=O)O)cn1`: the growth is 103%.

As to `CCCCOC(=O)c1ccccc1O`, the growth was 105%.

On to `C=CCN1CCCC1=O`, for which the growth was 94.8%.

`CCN(CC)CCN1CNC(=S)NC1`: the growth was 109%.

On to `COC1OC(C(COC(C)=O)OC(C)=O)C(OC(C)=O)C(OC(C)=O)C1OC(C)=O` (configuration not stated), for which the growth is 107%.

`Nc1ccc(F)cc1F`: the growth was 123%.

Consider `COc1cc(CC#N)c([N+](=O)[O-])cc1OC`, for which the growth was 128%.

Consider `CC(C)N(C(=O)c1ccccc1)C(C)C`, for which the growth is 109%.

Turning to `CCC(C)C1CCC(O)CC1` (configuration not stated), the growth is 99.4%.

Consider `Cc1ccc(NC(=S)N2CCOCC2)cc1C`, for which the growth is 102%.

As to `O=C1NC(=O)/C(=C\c2ccncc2)N1`, the growth was 98.6%.

As to `CC(C)(CC(=O)O)CC(=O)O`, the growth is 108%.

As to `ClCC(Cl)[C@@H]1CC2C=CC1C2` (some centres not stated), the growth was 104%.

Take `CC(=O)NCNC(C)=O`: the growth was 110%.

Turning to `CCOC(=O)/C(C)=C\c1ccc(OC)c(OC)c1`, the growth was 101%.

Turning to `O=C(OCC1CCCO1)c1ccc([N+](=O)[O-])cc1` (configuration not stated), the growth is 117%.

In the case of `C=CC(=O)OC1CCC(C(C)(C)CC)CC1` (configuration not stated), the growth was 105%.

Take `Cc1cc(=O)n(Nc2ccccc2)c(O)c1C#N`: the growth is 108%.

For `O=C(O)c1c[nH]c2ccccc2c1=O`, the growth is 93.4%.

On to `CCNc1ncnc2[nH]ncc12`, for which the growth was 108%.

`COC1OC(C(O)C(O)CO)C(O)C(O)C1O` (configuration not stated): the growth was 109%.

Turning to `CCCCN(C=S)CCCC`, the growth is 112%.

As for `CCOC(=O)c1ccc(C(C)(C)C)cc1`, the growth was 109%.

`CCOC(=O)C(CCC#N)(CCC#N)C(=O)OCC`: the growth was 96%.

Regarding `CCC1CCC(C)NC1` (configuration not stated), the growth was 107%.

`CC(=O)OC(C)c1cccc(C#N)c1` (configuration not stated): the growth was 109%.

With `O=[N+]([O-])c1ccc2[nH]c(=S)n(/C=C(/c3ccc(Cl)cc3Cl)S(=O)(=O)Cc3ccc(Cl)cc3Cl)c2c1`, the growth is 95.9%.

In the case of `C=C(OC(C)=O)c1ccccc1`, the growth was 115%.

For `CC(=O)O[C@H]1CC[C@]2(C)C3=C(C(=O)C[C@H]2C1(C)C)[C@]1(C)CC[C@H]([C@H](C)CCC(=O)O)[C@@]1(C)CC3=O`, the growth is 94.7%.

For `CC(=O)c1cccc(NS(=O)(=O)c2ccc(C)cc2)c1`, the growth is 79%.

`O=C(CCl)Oc1ccc([N+](=O)[O-])cc1`: the growth was 106%.

For another experiment, the system named is SK-OV-3 ovarian. The experiment is described as above. The following applies: 10 µM unless noted.
On to `Nc1cc2ccccc2c(O)c1O`, for which the growth was 79.3%.

`CC(=O)Nc1ccc(O)c(C)c1`: the growth is 105%.

`O=C(CCl)Nc1ccccc1SCc1cc(Cl)cc2c1OCOC2`: the growth is 80.8%.

On to `C/C(O)=C(/C=N\C(=S)Nc1ccc(S(=O)(=O)Nc2nccs2)cc1)C(=O)Nc1ccccc1C`, for which the growth was 100%.

On to `CC(C)c1ccc(C(=O)OCCCl)cc1`, for which the growth is 101%.

As to `O=C(NCc1ccccc1)c1cccc([N+](=O)[O-])c1`, the growth is 108%.

For `C1CCc2onc(-c3noc4c3CCCCC4)c2CC1`, the growth is 106%.

As to `COc1ccc(Nc2cc(Cl)ccc2C(=O)O)cn1`, the growth was 97.3%.

On to `CCCCOC(=O)c1ccccc1O`, for which the growth is 110%.

With `C=CCN1CCCC1=O`, the growth is 92.9%.

For `CCN(CC)CCN1CNC(=S)NC1`, the growth was 108%.

As for `COC1OC(C(COC(C)=O)OC(C)=O)C(OC(C)=O)C(OC(C)=O)C1OC(C)=O` (configuration not stated), the growth is 110%.

For `Nc1ccc(F)cc1F`, the growth is 116%.

Consider `COc1cc(CC#N)c([N+](=O)[O-])cc1OC`, for which the growth was 111%.

`CC(C)N(C(=O)c1ccccc1)C(C)C`: the growth was 114%.

With `CCC(C)C1CCC(O)CC1` (configuration not stated), the growth was 109%.

Regarding `Cc1ccc(NC(=S)N2CCOCC2)cc1C`, the growth was 97.9%.

As for `O=C1NC(=O)/C(=C\c2ccncc2)N1`, the growth was 99.2%.

As to `CC(C)(CC(=O)O)CC(=O)O`, the growth is 120%.

Take `ClCC(Cl)[C@@H]1CC2C=CC1C2` (some centres not stated): the growth is 111%.

On to `CC(=O)NCNC(C)=O`, for which the growth is 113%.

In the case of `CCOC(=O)/C(C)=C\c1ccc(OC)c(OC)c1`, the growth was 103%.

In the case of `O=C(OCC1CCCO1)c1ccc([N+](=O)[O-])cc1` (configuration not stated), the growth was 97.9%.

Consider `C=CC(=O)OC1CCC(C(C)(C)CC)CC1` (configuration not stated), for which the growth is 111%.

On to `Cc1cc(=O)n(Nc2ccccc2)c(O)c1C#N`, for which the growth was 99.6%.

Take `O=C(O)c1c[nH]c2ccccc2c1=O`: the growth is 92.3%.

As to `CCNc1ncnc2[nH]ncc12`, the growth is 109%.

Turning to `COC1OC(C(O)C(O)CO)C(O)C(O)C1O` (configuration not stated), the growth was 95.6%.

`CCCCN(C=S)CCCC`: the growth was 88.6%.

Take `CCOC(=O)c1ccc(C(C)(C)C)cc1`: the growth is 104%.

For the molecule `CCOC(=O)C(CCC#N)(CCC#N)C(=O)OCC`, the growth was 108%.

For `CCC1CCC(C)NC1` (configuration not stated), the growth is 111%.

`CC(=O)OC(C)c1cccc(C#N)c1` (configuration not stated): the growth is 93.8%.

Turning to `O=[N+]([O-])c1ccc2[nH]c(=S)n(/C=C(/c3ccc(Cl)cc3Cl)S(=O)(=O)Cc3ccc(Cl)cc3Cl)c2c1`, the growth was 99.1%.

Consider `C=C(OC(C)=O)c1ccccc1`, for which the growth was 96%.

As for `CC(=O)O[C@H]1CC[C@]2(C)C3=C(C(=O)C[C@H]2C1(C)C)[C@]1(C)CC[C@H]([C@H](C)CCC(=O)O)[C@@]1(C)CC3=O`, the growth was 99.3%.

Take `CC(=O)c1cccc(NS(=O)(=O)c2ccc(C)cc2)c1`: the growth was 101%.

Consider `O=C(CCl)Oc1ccc([N+](=O)[O-])cc1`, for which the growth was 133%.

These data come from PubChem BioAssay (NCI).
